Reference: PubChem BioAssay (NCATS)
Unmarked numbers belong to inactive results. Results filed as inconclusive are left out. Entries that show only a call come without a potency. Active and inactive are the calls of the source. Calls come from the whole dose curve; as a rule, active = well fitted curve in the direction sought with a large enough effect; inconclusive = small, poorly fitted or top-dose-only effect, or another doubt; inactive = no such curve, though single readings can be large; an effect the other way counts as inactive or inconclusive.

Tests used:
[1] = qHTS to identify inhibitors of the type 1 interferon - major histocompatibility complex class I in skeletal muscle: primary screen against the NCATS Mechanism Interrogation Plate v5.0 (MIPE) Libary (AID 1347411); note: nearly all actives have a fitted effect of over 65% in size
How it was run: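 Seed engineered human myoblasts (HLA-B HiBit) in medium without dexamethasone containing 4 ng/ml IFN-beta; after 1 hr add compound titrations (top 46 uM final). Incubate 24 hrs at 37 C, lyse 10 min with HiBiT reagent, read luminescence.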

[2] = qHTS to identify inhibitors of the type 1 interferon - major histocompatibility complex class I in skeletal muscle: primary screen against the NCATS Pharmaceutical Collection (AID 1347407);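 note: luminescence of HiBiT knocked into endogenous HLA-B as interferon-induced MHC class I level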
How it was run: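 A qHTS format is used: 8-point, 1:5 compound series with 46 uM top final concentration, applied alongside 4 ng/ml IFN-beta to HLA-B*08:01-HiBiT knock-in myoblasts. Luminescence is measured after 24 h treatment.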

[3] = target: Protein phosphatase 1D (Homo sapiens) (UniProt O15297); assay: RapidFire Mass Spectrometry qHTS Assay for Modulators of WT P53-Induced Phosphatase 1 (WIP1) (AID 1347424); note: series mostly up to about 63 µM
How it was run: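 RapidFire MS readout of dephosphorylated VEPPL-S-QETFS product, with 1 uM isotope-labelled peptide standard. Reaction: 10 nM WIP1, 2 uM phosphopeptide substrate, 5 min, room temperature, after 1 h compound preincubation; stopped with 0.5% formic acid.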

[4] = Primary qHTS for inhibitors of La Crosse Virus (LACV) - induced cell death in SH-SY5Y cells (AID 1508616);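 note: top concentration of the series differs between compounds; higher means more rescue of cells from virus-induced death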
How it was run: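 SH-SY5Y, 6000 cells/well; cpd via pin tool in DMSO; LACV 0.01 MOI; 6 d 37C 5% CO2; ATPLite, 5 min RT; luminescence normalized to ±virus DMSO controls.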

[5] = target: Calcium and integrin-binding protein 1 (Homo sapiens) (UniProt Q99828); assay: Primary qHTS for Identification of Calcium Integrin Binding Protein 1 (CIB1) Competitor (AID 1508620); note: potency is the fitted concentration of half-maximal effect;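 for activity change, negative = inhibition: GST tagged CIB1 binding a fluorescein labelled alphaIIb integrin peptide tracer; top concentration of the series differs between compounds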
How it was run: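 Fluorescence polarization competition: GST-tagged CIB1 (1 uM final) preincubated with compound 15 min at room temperature, then FITC-labelled alphaIIb peptide (100 nM final) added. After 15 min at room temperature, polarization read at Ex 480/Em 540.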

[6] = Counterscreen qHTS for small molecule stabilizers of the endoplasmic reticulum resident proteome: GLuc-NoTag assay (AID 1508627); note: series mostly up to about 76 µM
How it was run: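 Counterscreen line: SH-SY5Y-GLuc-NoTag. Seed, 5 h; compound, 19 h; thapsigargin 100 nM, 4 h; 37C/5% CO2. Readout: secreted GLuc luminescence, coelenterazine 0.07x final, no lysis.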

[7] = Confirmatory qHTS for small molecule stabilizers of the endoplasmic reticulum resident proteome: Secreted ER Calcium Modulated Protein (SERCaMP) assay (AID 1508628); note: series mostly up to about 76 µM; nearly all actives have a fitted effect of over 40% in size
How it was run: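 Reporter secretion upon ER calcium depletion (100 nM thapsigargin, 4 h, 37C) is measured as medium luminescence with coelenterazine, after 16 h compound pretreatment of SH-SY5Y-GLuc-SERCaMP cells; primary at three concentrations up to 38.3 uM, follow-up at 11 (up to 76.6 uM).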

[8] = Cell Viability qHTS for small molecule stabilizers of the endoplasmic reticulum resident proteome (AID 1508629); conditions: cell viability counter-screen, 100 nM thapsigargin for final 4 h;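 note: human SH-SY5Y neuroblastoma cells carrying the GLuc-SERCaMP reporter; compound exposure about 46 h in total before the viability read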
[9] = target: Protein phosphatase 1D (Homo sapiens) (UniProt O15297); assay: Rhodamine-PBP qHTS Assay for Modulators of WT P53-Induced Phosphatase 1 (WIP1) (AID 1347425)
How it was run: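 Steps: enzyme with Rh-PBP sensor and compounds, room-temperature incubation of 1 hr, baseline read, addition of VEPPL-pS-QETFS (10 uM final), kinetic fluorescence reads at 525/598 nm. Activity equals final minus baseline signal.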

[10] = target: Calcium and integrin-binding protein 1 (Homo sapiens) (UniProt Q99828); assay: Confirmatory qHTS for Identification of Calcium Integrin Binding Protein 1 (CIB1) Competitor (AID 1508617); conditions: CIB1 binding competition assay, biochemical qHTS; note: potency is the fitted concentration of half-maximal effect; nearly all actives have a fitted effect of over 65% in size
How it was run: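 Binding competition between test compounds and fluorescent alphaIIb peptide for 1 uM CIB1-GST is monitored by FP at 480/540 nm. Final compound range is up to 114 uM; unlabeled peptide serves as reference competitor.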

[11] = tested on: Zika virus NS2B-NS3 protease (linked); assay: 384 well plate NINDS AMC confirmatory qHTS for Zika virus inhibitors (AID 1347163); conditions: Recombinant NS2B-NS3 protease, Ac-VKTGKR-AMC fluorescence; note: potency is the fitted concentration of half-maximal effect; nearly all actives have a fitted effect of over 50% in size
How it was run: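 Fluorescence at 355/460 nm was read after 25 minutes of cleavage of 30 microM Ac-VKTGKR-AMC at room temperature, in the dark. Before substrate addition, compounds (up to 1 mM final) sat ~15 minutes with 5, 30 or 60 nM linked protease. Signals were normalized to no-enzyme and no-inhibitor wells.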

[12] = tested on: Zika virus NS2B-NS3 protease (linked construct); assay: 384 well plate NINDS Rhodamine confirmatory qHTS for Zika virus inhibitors (AID 1347164); conditions: rhodamine-110 peptide substrate fluorescence; note: potency is the fitted concentration of half-maximal effect; nearly all actives have a fitted effect of over 65% in size
How it was run: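 Cleavage of Ac-LKRR-Rhodamine 110 (10 microM final) by linked protease (final 5, 30 or 60 nM) was followed as fluorescence at 485/538 nm after 25 min, room temperature, dark. Compounds preincubated ~15 min.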

[13] = Vero cells viability qHTS for Zika virus inhibitors (AID 1347167)
How it was run: (§1)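 qHTS titration; 24-48 h compound exposure, 37 degrees C/5% CO2; DMEM, 4% FBS; CellTiter Glo ATP luminescence.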

[14] = HepG2 cells viability qHTS for Zika virus inhibitors (AID 1347168)
How it was run: as §1

[15] = Tertiary RLuc qRT-PCR qHTS assay for Zika virus inhibitors (AID 1347169); note: top concentration of the series differs between compounds; nearly all actives have a fitted effect of over 55% in size
How it was run: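 Inhibition of ZIKV-RLuc replication in Vero cells, read as Renilla luminescence 1-1.5 hrs after live-cell substrate addition, following 48-72 hrs infection at MOI 1-2 in presence of compound.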

[16] = qHTS to identify inhibitors of the type 1 interferon - major histocompatibility complex class I in skeletal muscle: primary screen against the NCATS LOPAC collection (AID 1347405);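 note: human myoblasts with HiBiT tag on endogenous HLA-B stimulated by IFN-beta; lytic HiBiT luminescence reporting HLA-B protein level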
How it was run: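 First, engineered myoblasts carrying HLA-B-HiBiT were seeded in medium lacking dexamethasone with 4 ng/ml IFN-beta. After 1 hr, compounds were pinned in (top 46 uM final, 7 points). After 24 hrs at 37 C, luminescence was measured following 10 min lysis.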

[17] = qHTS for inhibitors of adenylyl cyclases using a fission yeast platform: a pilot screen against the NCATS LOPAC library (AID 1347410)
How it was run: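 Inhibition of GNAS-stimulated AC9 activity in S. pombe was inferred from derepression of a PKA-repressed fbp1-GFP reporter, measured as cytometric fluorescence after 18 h at 30C with compounds at up to 57 µM.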

[18] = Validation qHTS assay for inhibitors of Activation Induced Cytidine Deaminase (AID): UDG Counterscreen signal (AID 1347427)
How it was run: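 Fluorescence at 560 nm excitation, 665 nm emission reports UDG signal after 250 mM NaOH (2x) addition and 30 min. Enzymes (AID 1 uM, UDG 2 U/mL, at 4/3x) preincubated 10 min with compound, then 4 h with 4x 250 nM DJC20/DJC23 substrate at room temperature.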

[19] = target: Single-stranded DNA cytosine deaminase (Homo sapiens) (UniProt Q9GZX7); assay: Validation qHTS assay for inhibitors of Activation Induced Cytidine Deaminase (AID): AID signal (AID 1347429)
How it was run: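 Steps: dispense AID with UDG; pin-transfer compound up to 114 uM final; add DJC20/DJC23 substrate and hold 4 hr at room temperature; add NaOH, hold 30 min; read FRET signal (540/590 nm).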

[20] = target: Calcium and integrin-binding protein 1 (Homo sapiens) (UniProt Q99828); assay: Validation qHTS for Identification of Calcium Integrin Binding protein 1 (CIB1) Competitor (AID 1508618)
How it was run: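 In this qHTS validation, the LOPAC set (up to 114 uM) was tested for blocking CIB1 binding to a fluorescein-tagged alphaIIb peptide, with FP detection at 480/540 nm.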

Sequence of Calcium and integrin-binding protein 1 (Homo sapiens) (Q99828 whole entry, looked up): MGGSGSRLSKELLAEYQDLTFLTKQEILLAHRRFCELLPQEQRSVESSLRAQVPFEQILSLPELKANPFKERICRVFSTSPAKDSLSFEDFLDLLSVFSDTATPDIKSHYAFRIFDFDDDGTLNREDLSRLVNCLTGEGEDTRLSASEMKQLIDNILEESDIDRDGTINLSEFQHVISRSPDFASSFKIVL
Sequence of Protein phosphatase 1D (Homo sapiens) (O15297 whole entry, looked up): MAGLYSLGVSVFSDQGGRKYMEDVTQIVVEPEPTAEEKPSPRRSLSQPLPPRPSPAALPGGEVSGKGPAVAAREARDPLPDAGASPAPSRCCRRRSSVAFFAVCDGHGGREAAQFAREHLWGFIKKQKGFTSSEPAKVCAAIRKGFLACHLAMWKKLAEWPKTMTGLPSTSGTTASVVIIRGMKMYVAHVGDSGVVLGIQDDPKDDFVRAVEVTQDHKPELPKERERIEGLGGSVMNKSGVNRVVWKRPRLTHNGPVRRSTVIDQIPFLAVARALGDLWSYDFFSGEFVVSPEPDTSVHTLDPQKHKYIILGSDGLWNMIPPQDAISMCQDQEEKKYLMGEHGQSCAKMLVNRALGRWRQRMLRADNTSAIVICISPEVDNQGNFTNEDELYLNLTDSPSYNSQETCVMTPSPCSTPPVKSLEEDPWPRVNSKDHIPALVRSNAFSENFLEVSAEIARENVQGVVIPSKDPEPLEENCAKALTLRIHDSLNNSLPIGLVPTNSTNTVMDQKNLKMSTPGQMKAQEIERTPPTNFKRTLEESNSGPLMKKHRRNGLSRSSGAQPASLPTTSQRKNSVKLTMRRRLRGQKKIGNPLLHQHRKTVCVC
Sequence of Single-stranded DNA cytosine deaminase (Homo sapiens) (Q9GZX7 whole entry, looked up): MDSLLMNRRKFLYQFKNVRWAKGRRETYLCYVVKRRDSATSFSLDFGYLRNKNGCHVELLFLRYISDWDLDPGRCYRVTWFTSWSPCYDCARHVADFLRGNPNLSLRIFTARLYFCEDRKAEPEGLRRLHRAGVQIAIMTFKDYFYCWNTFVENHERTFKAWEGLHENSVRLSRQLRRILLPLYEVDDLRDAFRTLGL

**Q.** With `CCCCC[C@H](O)/C=C/[C@H]1[C@H](O)CC(=O)[C@@H]1CCCCCCC(=O)O` as the compound, how does the Potency [1] read?
**A.** Its Potency is “inactive”.

**Q.** Which outcome [2] does the source give for `COc1ccc2nc(NC(=O)Nc3ccccc3)sc2c1` here?
**A.** Its outcome is “inactive”.

**Q.** What about the outcome [3] of the same compound?
**A.** The outcome was “inactive”.

**Q.** And the outcome [4]?
**A.** The outcome was “inactive”.

**Q.** And the Potency [5]?
**A.** Its Potency is “inactive”.

**Q.** With `C[C@@](Cc1ccc(O)c(O)c1)(NN)C(=O)O` as the compound, how does the outcome [6] read?
**A.** The outcome was “inactive”.

**Q.** What about the Potency [7] of the same compound?
**A.** Its Potency is “inactive”.

**Q.** And the max response [8]?
**A.** Its max response is -4.61%.

**Q.** Which Potency [1] does the source give for `COc1cc(C)c(/C=C/C(C)=C/C=C/C(C)=C/C(=O)O)c(C)c1C` here?
**A.** Its Potency is “inactive”.

**Q.** With `NC[C@H]1O[C@H](O[C@H]2[C@H](O)[C@@H](O[C@H]3O[C@H](CO)[C@@H](O)[C@H](N)[C@H]3O)[C@H](N)C[C@@H]2N)[C@H](N)C[C@@H]1O` as the compound, how does the Potency [1] read?
**A.** The Potency was “inactive”.

**Q.** With `O=C1c2ccccc2C(=O)c2c1ccc(O)c2O` as the compound, how does the outcome [2] read?
**A.** Its outcome is “inactive”.

**Q.** What about the outcome [3] of the same compound?
**A.** Its outcome is “inactive”.

**Q.** And the outcome [9]?
**A.** The outcome was “inactive”.

**Q.** And the outcome [4]?
**A.** Its outcome is “inactive”.

**Q.** What about the Potency [10] of the same compound?
**A.** Its Potency is 17.8 µM (active).

**Q.** And the Potency [5]?
**A.** Its Potency is 35.5 µM (active).

**Q.** Which Potency [11] does the source give for `O=C(O)Cc1cc(I)c(Oc2ccc(O)c(I)c2)c(I)c1` here?
**A.** The Potency was 2.82 µM (active).

**Q.** What about the Potency [12] of the same compound?
**A.** Its Potency is 3.16 µM (active).

**Q.** And the outcome [13]?
**A.** Its outcome is “inactive”.

**Q.** What about the outcome [14] of the same compound?
**A.** Its outcome is “inactive”.

**Q.** What about the activity change, negative = inhibition [15] of the same compound?
**A.** The activity change, negative = inhibition was 45.7% [at 0.566 µM].

**Q.** And the Potency [5]?
**A.** Its Potency is “inactive”.

**Q.** Which Potency [5] does the source give for `C[C@]12CC[C@@H]3c4ccc(OC(=O)c5ccccc5)cc4CC[C@H]3[C@@H]1CC[C@@H]2O` here?
**A.** The Potency was “inactive”.

**Q.** With `CC(=O)Nc1ccc(NC(=S)NC(=O)c2ccc(C(C)(C)C)cc2)cc1` as the compound, how does the Potency [5] read?
**A.** Its Potency is “inactive”.

**Q.** What does the source list for `Oc1ccc(/C=C/c2cc(O)cc(O)c2)cc1`?
**A.** outcome [16]: inactive; outcome [2]: inactive; outcome [17]: inactive; Potency [1]: inactive; outcome [3]: inactive; outcome [18]: inactive; outcome [19]: inactive; outcome [4]: inactive; outcome [20]: inactive; Potency [5]: inactive
